Bioassay records from PubChem.
aDG glyco up = increases alpha dystroglycan glycosylation; 360,000 compounds, 0.22% hits; Pro5-aDG cells, alpha-DG glycosylation AlphaScreen (IIH6); 0% Pro5, 100% B10-LARGE cell signal; activation, % at 10 µM; AID 624168;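 active = activation of at least 8% versus controls, or a plate z-score of at least 8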;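 also: Pro5 are CHO cells carrying HIG-tagged alpha-DG that lacks glycosylation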
FAS-TE inh = blocks the thioesterase domain of human fatty acid synthase; P49327; recombinant FAS-TE, OMFH fluorogenic substrate, fluorescence endpoint; inhibition, % at 15 µM; 360,000 compounds, 0.67% hits;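 active = compounds whose normalised, plate-corrected inhibition of enzyme fluorescence in the single-dose primary screen is 50% or more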;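 also: 0% = DMSO with enzyme and 100% = substrate without enzyme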
Calpain2 inh = inhibitors of pig calpain II; 220,000 compounds, 0.37% hits; purified calpain II, fluorogenic peptide substrate, 30 min; inhibition, % at 16 µM;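 active = inhibition above about 50%, limit read from the data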
H9c2 TAG inh = reduces triacylglycerol accumulation in H9c2 cells | 230,000 compounds, 0.66% hits | Nile Red lipid (TAG) fluorescence; cells loaded with 200 µM oleic acid | inhibition, % at 12.5 µM;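 active = pattern-corrected inhibition of lipid staining of at least 50% with the nuclear-stain viability signal not falling by more than 50%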;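 also: 0% = DMSO wells and 100% = triacsin C control wells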
H9c2 protect = modulators protecting cardiomyocytes from myocardial damage; H9c2 cardiomyocytes, H2O2 injury protection, ATPLite, 2 h; protection from H2O2 cell death, % at 20 µM; 360,000 compounds, 0.63% hits; AID 588492;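 active = compounds giving at least 50% protection of heart cells from peroxide-induced death in the single-dose screen, raw or plate-pattern-corrected value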;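 also: 0% = DMSO wells with peroxide and 100% = DMSO wells without peroxide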
MIN6 prolif = inducers of beta-cell replication in MIN6 cells. MIN6 cells proliferation, ATPlite luminescence, 48 h; cells starved in 0.2% serum; 100% = growth in 10% serum. proliferation, % at 10 µM. 330,000 compounds, 0.29% hits. AID 2380;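 active = compounds whose signal lies at least 3.5 SD above the mean of all wells on their plate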;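 also: 0% = DMSO-treated cells in low-serum medium and 100% = 10% serum control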
An asterisk follows results filed as active; · = not tested or not shown. The list is not random: actives were taken first. Their share in the collection is about 2.3%.

SMILES	aDG glyco up	FAS-TE inh	Calpain2 inh	H9c2 TAG inh	H9c2 protect	MIN6 prolif
CCOC(=O)[C@H]1[C@H]2COc3ccc(C)cc3[C@@H]2N2C(=O)c3cc(OC)c(OC)cc3NC(=O)[C@@]12C	0	2	·	7	3	-2
COc1ccc(-c2cc(C(=O)O)c(C)o2)cc1OC	0	-9	17	·	2	2
CCCn1nnc(NC(=S)NC(=O)c2ccccc2OC)n1	0	-2	·	18	6	2
CCOc1ccc(NC(=O)CN(C)C(=O)Cc2n[nH]c(=O)c3ccccc23)cc1OCC	0	-5	·	-19	59*	1
CCC(C)[C@@H](NC(=O)OC(C)(C)C)c1nnc(S(=O)(=O)Cc2cccc(C)c2)o1 (some centres undefined)	0	60*	18	18	-44	·
CCC(C)C(=O)Nc1nnc(CCc2ccccc2)s1 (centres undefined)	0	0	·	·	1	1
COC(=O)C[C@H]1C=C[C@@H](NC(=O)c2ccncc2)[C@@H](CO)O1	0	·	·	·	·	·
COc1cc(OC)cc(C(=O)Nc2ccc3c(c2)COC3=O)c1	0	-2	60*	·	12	0
Cc1ccc(NS(=O)(=O)c2ccc3c(c2)NC(=O)CCS3)cc1C	0	3	·	·	-7	1
Cc1ccc(CCNC(=O)CSCc2ccc(F)cc2)cc1	0	7	·	·	3	1
COc1ccc(/C=N/NC(=O)c2cc(-c3ccc4c(c3)OCO4)n[nH]2)cc1OC	0	-4	-68	·	65*	0
O=C(NNc1c2ccccc2nc2ccccc12)c1cccc(O)c1	0	-4	1	·	51*	-1
N#C/C(=C\c1ccc(O)c(O)c1)S(=O)(=O)c1ccccc1	0	-2	-48	2	51*	0
CCOC1=C2[C@@H](CN(S(=O)(=O)c3ccc(C)cc3)[C@H]2c2ccccc2)[C@H]2C(=O)N(c3ccccc3)C(=O)[C@H]2C1	0	28	·	·	1	·
COc1ccc(CCn2c(=O)c3cccnc3n(Cc3ccc([N+](=O)[O-])cc3)c2=O)cc1OC	0	11	24	·	56*	·
Cc1ccc(C(=O)C(C)OC(=O)Cn2[nH]c(=O)c3ccccc3c2=O)cc1 (centres undefined)	0	-6	·	·	20	0
C=C(C)CNC(=S)N/N=C/c1ccco1	1	-4	4	3	3	-2
C[C@H](NC(=O)c1nc[nH]c1C(=O)NCC(=O)OCc1ccccc1)C(=O)OCc1ccccc1	0	15	·	11	77*	-2
CCOc1ccc(N2C(=O)CC(Cc3ccccc3OC)C2=O)cc1 (centres undefined)	0	1	·	-9	-5	-1
O=c1[nH]c(SCc2ccccc2F)nc2ccccc12	0	0	-28	-9	27	-2
Cc1cccc(NC(=O)c2oc3ccc(S(=O)(=O)N4CCOCC4)cc3c2C)c1C	0	11	-41	·	76*	-2
COc1ccc(N=Cc2cc(Cl)ccc2O)cc1Cl	0	-3	14	8	72*	-2
O=C(Cn1[nH]c(=O)c2ccccc2c1=O)NCC1COc2ccccc2O1 (centres undefined)	0	-5	·	0	57*	3
Cc1[nH]n(-c2ccc(Cl)c(Cl)c2)c(=O)c1CCO	0	16	-23	9	-1	-3
COc1ccc(C(C)=O)cc1Cn1c(C)c(C(=O)NCc2ccc3c(c2)OCO3)sc1=O	0	12	·	4	8	·
O=C(c1ccccc1O)N1N=C(C(F)(F)F)CC1(O)c1ccc([N+](=O)[O-])cc1 (centres undefined)	0	30	·	-5	6	-1
CCOc1ccc(CN2CCN(CCCc3ccccc3)CC2CCO)cc1 (centres undefined)	0	-1	·	-11	-6	1
Cc1nnn(-c2nonc2N)c1C(=O)N/N=C/c1ccccc1O	0	-2	-43	·	54*	-2
CCC(CO)Oc1cc(NCc2ccc(O)cc2)c2ncn(C(C)C)c2c1 (centres undefined)	0	-10	·	1	-2	1
O=C(N/N=C/c1ccccn1)c1cccs1	0	-9	-21	7	56*	-2
